p53ts 32C tox = qHTS Screen for Compounds that Selectively Target Cancer Cells with p53 Mutations: Cytotoxicity of p53ts Cells at the Permissive Temperature; Potency, µM (top dose mostly 46.1 µM), most hits filed as cytotoxic; H1299-p53A138V at 32C, ATP luminescence viability, 24 h; AID 924, 2007; actives 0.93% (n = 130,000); further: nearly all actives have a fitted effect of over 55% in size
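Viability by ATPlite luminescence after 24 h compound treatment (up to 46 uM) at the permissive 32C. Cells are H1299 carrying p53 A138V. Scale runs from DMSO basal to 100 uM tamoxifen as full kill; AC50 from Hill fits.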
Imprint erasure = qHTS Assay for Compounds that Induce Erasure of Genomic Imprints; actives 0.02% (n = 110,000); AID 1948, 2009; Potency, µM (highest dose often 60.7 µM), most hits filed as activators; mouse ES Peg3-LacZ reporter, beta-gal luminescence, 40 h
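Imprint erasure is scored as LacZ activity from the silenced maternal Peg3 allele in feeder-free female ES cells cultured 40 h with LIF. Luminescence is normalized to in-plate negative controls and fitted to the Hill equation.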
IkB sig inh = IkB Signaling. Potency, µM (top dose mostly 57.1 µM). actives 0.04% (n = 110,000). ABC-DLBCL IkBa-CBG/CBR dual luciferase ratio, 4 h; response scale: scaled: untreated 0%, proteasome inhibitor 100%; active means well fitted curve in the direction sought with a large enough effect in the signal ratio, not every such curve was filed as active; inconclusive means small, poorly fitted or top-dose-only effect, or a change in a side signal; the % refers to the signal ratio;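 further: the direction sought is a rising ratio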
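Luminescence ratio of IκBα-fused green versus native red beetle luciferase in OCI-Ly3 cells, 4 h post-doxycycline with compound; red signal alone, scaled from basal (0%) to zero light (-100%), flagged nonspecific or cytotoxic effects.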
p53ts 39C tox = qHTS Screen for Compounds that Selectively Target Cancer Cells with p53 Mutations: Cytotoxicity of p53ts Cells at the Nonpermissive Temperature | H1299-p53A138V viability at 39C, ATP luminescence, 24 h | actives 1.5% (n = 130,000) | Potency, µM (highest dose often 46.1 µM), most hits filed as cytotoxic | AID 902, 2007; further: nearly all actives have a fitted effect of over 55% in size
Numbers stand for hits; [ ] = dose if it differs, or a comment. An excerpt weighted towards active compounds, which were near 1.8% of everything screened. Unless noted, the call rests on the fitted dose curve; in most records, active means well fitted curve in the direction sought with a large enough effect; inconclusive means small, poorly fitted or top-dose-only effect, or another doubt; inactive means no such curve, though single readings can be large; an effect the other way counts as inactive or inconclusive.

Results for COc1cc(NC(=O)CC(C)S(=O)(=O)c2ccc3c(c2)CCN3C(C)=O)cc(OC)c1OC (stereo not drawn) ?
p53ts 32C tox: inactive; Imprint erasure: inactive[10.9 µM]; IkB sig inh: inactive; p53ts 39C tox: inactive

How did COc1cc(/C=C/C(=O)N2C(=O)c3cccc(N)c3C2=O)cc(OC)c1OC do in these assays?
p53ts 39C tox: inactive

How did CCCSc1nnc(Cc2cc(=O)[nH]c(=O)[nH]2)n1-c1cc(C)ccc1C do in these assays?
p53ts 32C tox: inactive; Imprint erasure: 10µM; IkB sig inh: inactive; p53ts 39C tox: inactive

Results for CC(=O)c1ccc(S(=O)(=O)Nc2cccc(-c3ccc(N4CCCCCC4)nn3)c2)cc1 ?
p53ts 32C tox: inconclusive; Imprint erasure: inactive[10.9 µM]; IkB sig inh: inactive; p53ts 39C tox: 6.3µM

How did COc1cc(C)cc2oc(=O)c(CC(=O)NCc3cccc(Cl)c3)c(C)c12 do in these assays?
p53ts 32C tox: inactive; Imprint erasure: inactive[10.9 µM]; IkB sig inh: inactive; p53ts 39C tox: inactive

What do the screens show for `CCOCc1cc(CN2CCN(c3cccc(C(F)(F)F)c3)CC2)c(O)c2ncccc12`?
p53ts 32C tox: inactive; Imprint erasure: inactive[10.9 µM]; IkB sig inh: inconclusive; p53ts 39C tox: inconclusive

Results for c1cc2c(cc1-c1cnc3n1CCC3)OCCO2 ?
p53ts 32C tox: inconclusive; Imprint erasure: inactive; IkB sig inh: inconclusive; p53ts 39C tox: 13µM

How did Cn1cc(-c2cc3n(n2)CCC(=O)N3CCCC(=O)Nc2ccc(Cl)cc2)c2ccccc21 do in these assays?
p53ts 32C tox: inactive; Imprint erasure: inactive[10.9 µM]; IkB sig inh: inconclusive; p53ts 39C tox: inactive

Results for CC[C@@H]1OC(=O)[C@@H](C)[C@H](O[C@@H]2C[C@@](C)(OC)[C@@H](O)[C@H](C)O2)[C@H](C)[C@H](O[C@@H]2O[C@@H](C)C[C@@H](N(C)C)[C@H]2O)[C@@](C)(O)C[C@H](C)C(=O)[C@@H](C)[C@H](O)[C@@]1(C)O ?
IkB sig inh: inactive[11.4 µM]

What do the screens show for `CCC(=O)Nc1cccc(OCc2cc(=O)n3cc(C)ccc3n2)c1`?
p53ts 32C tox: inconclusive; Imprint erasure: inactive[10.9 µM]; IkB sig inh: inconclusive; p53ts 39C tox: inconclusive

What do the screens show for `CSc1oc(-c2ccc(F)cc2)nc1S(=O)(=O)c1ccccc1`?
p53ts 32C tox: inactive; Imprint erasure: inactive; IkB sig inh: inactive; p53ts 39C tox: inactive

Results for Cc1cnc(CNc2nc(-c3ccc(N(C)C)cc3)nc3ccccc23)cn1 ?
p53ts 32C tox: 10µM; IkB sig inh: inactive[11.4 µM]; p53ts 39C tox: 10µM

How did O=C(CN1C=NS(=O)(=O)c2ccccc21)Nc1ccc(F)cc1 do in these assays?
p53ts 32C tox: inactive; Imprint erasure: inactive[10.9 µM]; IkB sig inh: inactive; p53ts 39C tox: inactive

How did O=c1cc(-c2ccccc2)[nH]c2nc3ccccc3n12 do in these assays?
p53ts 32C tox: 2µM; Imprint erasure: inactive; IkB sig inh: inconclusive; p53ts 39C tox: 2µM

How did C=CCNc1nc2c(c(=O)[nH]c(=O)n2C)n1Cc1cccc(C)c1 do in these assays?
p53ts 32C tox: 6.3µM; Imprint erasure: inactive; IkB sig inh: inactive; p53ts 39C tox: 7.9µM

How did O=C(Nc1ccc2oc(-c3ccc4ccccc4c3)nc2c1)c1cc(Br)ccc1Cl do in these assays?
p53ts 32C tox: inactive; Imprint erasure: inactive[10.9 µM]; IkB sig inh: inactive; p53ts 39C tox: inconclusive

How did c1ccc2c(c1)Cn1c-2nc2ccccc21 do in these assays?
p53ts 32C tox: 13µM; Imprint erasure: inactive; IkB sig inh: inconclusive; p53ts 39C tox: 7.9µM

How did COc1ccc2nc(NC(=O)c3nc(S(=O)(=O)Cc4ccccc4F)ncc3Cl)sc2c1 do in these assays?
p53ts 32C tox: inconclusive; Imprint erasure: inactive[10.9 µM]; IkB sig inh: inactive; p53ts 39C tox: 4µM

How did COc1ccc(-c2noc(-c3ccccc3-c3ccccc3)n2)cc1OC do in these assays?
p53ts 32C tox: inactive; Imprint erasure: inactive; IkB sig inh: inactive; p53ts 39C tox: inactive

Results for Cc1cccc(Cn2nnc3c(=O)[nH]c(C4CCCN(C(=O)c5ccc(C(C)(C)C)cc5)C4)nc32)c1 (stereo not drawn) ?
p53ts 32C tox: inconclusive; Imprint erasure: inactive[10.9 µM]; IkB sig inh: inactive; p53ts 39C tox: 25µM

What do the screens show for `c1ccc(-c2ccc(N3CCCC4(CCNCC4)C3)cc2)cc1`?
p53ts 32C tox: 20µM; IkB sig inh: inactive[11.4 µM]; p53ts 39C tox: 13µM

What do the screens show for `COc1cc(/C=C/C(=O)O)cc(OC)c1OC`?
p53ts 32C tox: inactive; Imprint erasure: inactive; p53ts 39C tox: inactive

How did CCCCC(=O)Nc1nnc(SCc2cc(=O)n3cc(C)ccc3n2)s1 do in these assays?
p53ts 32C tox: inactive; Imprint erasure: inactive[10.9 µM]; IkB sig inh: inactive; p53ts 39C tox: inactive

How did CCN1CCN(c2cc(C)c3cc(NC(=O)c4cc(Br)ccc4Cl)ccc3n2)CC1 do in these assays?
p53ts 32C tox: inconclusive; Imprint erasure: inactive[10.9 µM]; IkB sig inh: inconclusive; p53ts 39C tox: 13µM

Results for Cc1ccc(C2=Nc3ccccc3N(CC(=O)NCc3ccc(F)cc3)C(=O)C2)cc1C ?
p53ts 32C tox: inactive; Imprint erasure: inactive[10.9 µM]; IkB sig inh: inactive; p53ts 39C tox: 10µM

How did CCOC(=O)c1cc(-c2ccc(C)cc2)n(CC(=O)Nc2ccc(OC)c(Cl)c2)c1C do in these assays?
p53ts 32C tox: inconclusive; Imprint erasure: inactive[10.9 µM]; IkB sig inh: inactive; p53ts 39C tox: 7.9µM

What do the screens show for `Cc1ccc(C(C)C)c(OCC(=O)Nc2cc(-c3nc4ccccc4[nH]3)ccc2C)c1`?
p53ts 32C tox: inconclusive; Imprint erasure: inactive[10.9 µM]; IkB sig inh: inconclusive; p53ts 39C tox: 10µM

How did O=C(Cn1cnc2onc(-c3ccc(Cl)cc3)c2c1=O)Nc1ccc(F)cc1 do in these assays?
p53ts 32C tox: inactive; Imprint erasure: inactive[10.9 µM]; IkB sig inh: inconclusive; p53ts 39C tox: inconclusive

How did COCCNc1nc(-c2ccc(C(=O)N(C)C)cc2)nc2ccccc12 do in these assays?
p53ts 32C tox: inconclusive; Imprint erasure: inactive; IkB sig inh: inactive[11.4 µM]; p53ts 39C tox: inconclusive

How did COc1ccccc1N1CCN(Cc2cc(COC(C)C)c3cccnc3c2O)CC1 do in these assays?
p53ts 32C tox: inconclusive; Imprint erasure: inactive[10.9 µM]; IkB sig inh: inconclusive; p53ts 39C tox: 2.5µM

Results for Cc1cc(=O)n2[nH]c(NCc3ccc(F)cc3)nc2n1 ?
p53ts 32C tox: inactive; Imprint erasure: inactive[10.9 µM]; IkB sig inh: inactive; p53ts 39C tox: inactive

How did COc1ccc(NC(=O)c2c(C)oc3ccc(O)c(CN4CCCCCC4)c23)cc1Cl do in these assays?
p53ts 32C tox: inactive; Imprint erasure: inactive[10.9 µM]; IkB sig inh: inconclusive; p53ts 39C tox: 12.6µM

Results for COc1ccc2nc(NC(=O)c3nc(S(=O)(=O)Cc4ccccc4)ncc3Cl)sc2c1 ?
p53ts 32C tox: 13µM; Imprint erasure: inactive[10.9 µM]; IkB sig inh: inconclusive; p53ts 39C tox: 5µM

What do the screens show for `CN(C)c1ccc(-c2cc(NCc3cccnc3)ncn2)cc1`?
p53ts 32C tox: inconclusive; Imprint erasure: inactive; IkB sig inh: inactive[11.4 µM]; p53ts 39C tox: 7.9µM

What do the screens show for `CCOC(=O)c1cnc2c(-c3ccccc3)cnn2c1N`?
p53ts 32C tox: 10µM; Imprint erasure: inactive; IkB sig inh: inconclusive; p53ts 39C tox: 7.9µM

What do the screens show for `CCc1ccc(-n2c(SCc3ccccc3Cl)nc3[nH]ncc3c2=O)cc1`?
p53ts 32C tox: inconclusive; Imprint erasure: inactive[10.9 µM]; IkB sig inh: inconclusive; p53ts 39C tox: inconclusive

What do the screens show for `CC1CCC2C(=O)N3C(CCC(C)C3c3ccc(-c4ccco4)cc3)C(=O)N2C1c1ccc(-c2ccco2)cc1` (stereo not drawn)?
p53ts 32C tox: inactive[9.22 µM]; p53ts 39C tox: inactive[9.22 µM]
